Laboratory results reported in the supplement of paper PMC8728848.
Only a selection was taken, and the strongest signals are over-represented in it overall.

Assays:
Test in all cases: glycan array binding signal (z-score within array); higher = stronger binding
Conditions in all cases: glycan notation: IUPAC condensed, linker removed
[1] = target: Gal(b1-3)GlcNAc(b1-3)Gal(b1-4)GlcNAc(b1-3)Gal(b1-4)GlcNAc(b1-2)[Gal(b1-3)GlcNAc(b1-3)Gal(b1-4)GlcNAc(b1-3)Gal(b1-4)GlcNAc(b1-6)]Man(a1-6)[Gal(b1-3)GlcNAc(b1-3)Gal(b1-4)GlcNAc(b1-3)Gal(b1-4)GlcNAc(b1-2)Man(a1-3)]Man(b1-4)GlcNAc(b1-4)[Fuc(a1-6)]GlcNAc
Procedure, shortened: (§1)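 The binding signal is a Z-score computed within each array. Data were drawn from 3228 arrays in the Consortium for Functional Glycomics database, restricted to those with a known protein sequence. Scores were averaged over arrays of the same protein sequence at different concentrations or buffers, and over linkers, and negative values can be taken as non-binding.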

[2] = target: Gal(b1-3)[Fuc(a1-4)]GlcNAc(b1-3)Gal(b1-4)[Fuc(a1-3)]GlcNAc
Procedure, shortened: as §1

[3] = target: Gal(b1-3)[Neu5Ac(a2-6)]GalNAc
Procedure, shortened: as §1

[4] = target: Gal(b1-4)GlcNAc(b1-2)Man(a1-3)[Gal(b1-4)GlcNAc(b1-2)Man(a1-6)][Gal(b1-4)GlcNAc(b1-4)]Man(b1-4)GlcNAc(b1-4)[Fuc(a1-6)]GlcNAc
Procedure, shortened: as §1

[5] = target: Gal(b1-4)GlcNAc(b1-2)[Gal(b1-4)GlcNAc(b1-6)]Man(a1-6)[GlcNAc(b1-4)][Gal(b1-4)GlcNAc(b1-2)[Gal(b1-4)GlcNAc(b1-4)]Man(a1-3)]Man(b1-4)GlcNAc(b1-4)[Fuc(a1-6)]GlcNAc
Procedure, shortened: as §1

[6] = target: Gal(b1-4)GlcNAc(b1-3)Gal(b1-4)Glc
Procedure, shortened: as §1

[7] = target: Gal(b1-4)GlcNAc(b1-6)[Gal(b1-3)]GalNAc
Procedure, shortened: as §1

[8] = target: Gal(b1-4)GlcNAc(b1-6)[Gal(b1-4)GlcNAc(b1-3)]GalNAc
Procedure, shortened: as §1

[9] = target: Gal3S(b1-4)[Fuc(a1-3)]GlcNAc6S
Procedure, shortened: as §1

[10] = target: GlcNAc(a1-3)Gal(b1-4)GlcNAc
Procedure, shortened: as §1

[11] = target: GlcNAc(a1-4)Gal(b1-3)GlcNAc
Procedure, shortened: as §1

[12] = target: GlcNAc(b1-3)Gal(b1-4)GlcNAc(b1-6)[GlcNAc(b1-3)]Gal(b1-4)GlcNAc
Procedure, shortened: as §1

[13] = target: Man(a1-2)Man(a1-2)Man(a1-3)Man
Procedure, shortened: as §1

[14] = target: Neu5Ac(a2-3)Gal(b1-3)GlcNAc
Procedure, shortened: as §1

[15] = target: Neu5Ac(a2-3)Gal(b1-4)GlcNAc(b1-3)Gal(b1-3)GlcNAc
Procedure, shortened: as §1

[16] = target: Neu5Ac(a2-3)Gal(b1-4)[Fuc(a1-3)]GlcNAc
Procedure, shortened: as §1

[17] = target: Neu5Ac(a2-6)Gal(b1-4)GlcNAc(b1-2)Man(a1-3)[GlcNAc(b1-2)Man(a1-6)]Man(b1-4)GlcNAc(b1-4)GlcNAc
Procedure, shortened: as §1

[18] = target: Neu5Ac(a2-6)Gal(b1-4)GlcNAc(b1-3)Gal(b1-3)GlcNAc
Procedure, shortened: as §1

[19] = target: Neu5Ac(a2-8)Neu5Ac(a2-3)[GalNAc(b1-4)]Gal(b1-4)Glc
Procedure, shortened: as §1

[20] = target: Neu5Ac9Ac(a2-3)Gal(b1-4)GlcNAc
Procedure, shortened: as §1

[21] = target: Neu5Ac9Ac(a2-6)Gal(b1-4)GlcNAc
Procedure, shortened: as §1

[22] = target: Neu5Gc(a2-3)Gal(b1-4)GlcNAc(b1-3)Gal(b1-4)GlcNAc(b1-2)Man(a1-3)[Neu5Gc(a2-3)Gal(b1-4)GlcNAc(b1-3)Gal(b1-4)GlcNAc(b1-2)Man(a1-6)]Man(b1-4)GlcNAc(b1-4)GlcNAc
Procedure, shortened: as §1

B1: Epa10 (protein)
chain: MNEKIFRYLTLLFLFELARSLPVEDKLNIKKVFEKRAVDFTPFAHYPRPEGCSSPPNSVSVGLHMNLYNYPYLYVKPSTKGMFTNDTNSDADGETDGDSAGGIEGRAGQCWNPEYQDPNFPRFGYKQYGEFGASDNVNGDISWDHNEFTEGCKPVLAALPPGYNYPDEITFSNFTMVLSGYFKPKTSGVYKFELKADDFILFNFGAKNAFECCNREESIDNFGPYVAYAMWPNQADQELEVYLFEDSYYPLRLFYNNRDYHSKFKIGFYPPGQTTITFDFDGYLFMLDDTGNECRDSIRYRTVCDDKVVDDTTYSTRYSTSMVPGGGSDVITIYYIRMKCEEEDCLGQWDPINNVCYSPDDCADDGGYWNGQMCDQSCKLEGGIVNPDTGDCDKSCIESGGFLDENGNCDTTCRDDGGMLVEGQCDYQCKEAGGILVGDHCDTTCVDSGGKLNEDGTCDHSCRDQGGQLDENGECDTSCKDSGGMLIEGECDTSCKDEGGQLDDNNECINHCKDQGGIIDENGNCDTSCKDSGGKLDESGACDTSCRDDGGIIDENGNCNTTCRDDGGIIVGDHCDTSCRDAGGILIEDHCDTTCRDSGGKLNEDGTCDHSCRDQGGQLDENGKCDYSCKNGGGKLDEDGNCDMSCKENGGKLDENGDCDLSCKEDGGKLDGNGDCDYSCKEEGGVIDESGNCNTTCKDSGGQIIDGECNYGCIEVGGVVIDGECDTSCIDSGGILDGDGNCDRSCIESGGVLEDGACNTTCRDSGGQLNVDGTCDTSCRDDGGMLVEGQCDYQCKEAGGILEDGECVFPPTSSSTSETSSTTDQSSLQSDDSSMESSSTPMDSSTIESSSSEIITSESESESVPIASSSSEVMTSESESESIPILTSSSEIPIASSSSEIPVASSSSEIIIPESESESVPVASSSSEIPIASSSSEIPVASSSSEIPVASSSSEIIIPESESESIPIESTSSEAVSSRSESDSSYPTPTPTTTTITTWPNPIQPTTSNSSPIVSSSTETPGIAESSSRISDLESSRRTSILGDDRTRTRTTITSTITEDGQIITITTTVTGFVPEPTGETEGNGSDDENPENPIENNTDENEFLDPEFTDDIPDDPAGPEDNGNGPVNPEQGNDNDPVNLEDSGNNGAVNPEQAPVNDEDNGGNDPVNPEQDNNNGPANPGQDSTNGSGNSDQIDNNPPTPEENAGDGNSNGNDPADPSRRTSILGDERTRASPGGTSQPTGANGNVNGNSPGANVNGGGTGNSNNNNNNNNNNNNGNAPNGGDGSNGDANQGPSRRTSLLGDERTRAGQAAPTGGSSPDNGIAGDTSNNGGAIVSQQVDDGGAGSPRRTSILGDVRSRTTLNGEVLNFEGSGVRRAVAGNLALPLMMVGLVFNL
With B1 the “glycan array binding signal (z-score)” value [1] was 0.117, the “glycan array binding signal (z-score)” value [2] was -0.254 and the “glycan array binding signal (z-score)” value [3] was 3.73. For the same binder, the “glycan array binding signal (z-score)” value [4] was -0.267, the “glycan array binding signal (z-score)” value [5] was 0.014 and the “glycan array binding signal (z-score)” value [6] was -0.234. The “glycan array binding signal (z-score)” value [7] was 2.59, the “glycan array binding signal (z-score)” value [8] was 0.208 and the “glycan array binding signal (z-score)” value [9] was -0.35. For the same binder, the “glycan array binding signal (z-score)” value [10] was -0.222, the “glycan array binding signal (z-score)” value [11] was -0.238 and the “glycan array binding signal (z-score)” value [12] was -0.312. For the same binder, the “glycan array binding signal (z-score)” value [13] was -0.264, the “glycan array binding signal (z-score)” value [14] was -0.234 and the “glycan array binding signal (z-score)” value [15] was -0.284. The “glycan array binding signal (z-score)” value [16] was -0.278, the “glycan array binding signal (z-score)” value [17] was -0.287 and the “glycan array binding signal (z-score)” value [18] was -0.258. For the same binder, the “glycan array binding signal (z-score)” value [19] was -0.27, the “glycan array binding signal (z-score)” value [20] was -0.271 and the “glycan array binding signal (z-score)” value [21] was -0.297. The “glycan array binding signal (z-score)” value [22] was -0.292.
